This note sets out measurements from PubChem BioAssay.

Activity calls are given as the source filed them.

Test [1] in a line: small molecules captured by biotinylated probe aFSTL3 – biochemical, small-molecule microarray, fluorescence 635/667, stem cell growth factor project, primary screen (AID 1064).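 Further: measures binding of the biotinylated anti-FSTL3 antibody to printed compounds.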 To be noted: higher = more signal.
A short description of test [2]: binders from COS7 lysate, DM2A8 probe, primary screen, torsin A project, cell lysate, small-molecule microarray, fluorescence 635/667 (AID 1065). To be noted: higher = more signal, COS7 lysate expressing mutant human TOR1A.
Test [3] in a line: small molecules captured by biotinylated probe aFGF2 – biochemical, small-molecule microarray, fluorescence 635/667, stem cell growth factor project, primary screen (AID 1067).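 Further: measures binding of biotinylated aFGF2 protein to printed compounds on slides; z-score merges feature fluorescence and signal-to-noise across triplicate slides.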 To be noted: higher = more signal.
The nature of test [4]: small molecules captured by biotinylated probe aFGF10 – biochemical, small-molecule microarray, fluorescence 635/667, stem cell growth factor project, primary screen (AID 1071).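 Further: score merges 667 nm spot intensity and signal to noise from triplicate slides.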 To be noted: higher = more signal.
In test [5] the target is Neurogenic locus notch homolog protein 2 (Homo sapiens) (UniProt Q04721). Description: small molecules binding Notch2 protein – biochemical, small-molecule microarray, 635 nm fluorescence, stem cell growth factors, primary screen (AID 1073). To be noted: higher = more signal.
Test [6] deals with Pro-neuregulin-1, membrane-bound isoform (Homo sapiens) (UniProt Q02297). Description: small molecules binding neuregulin-1 protein – biochemical, small-molecule microarray, fluorescence 635/667, psychiatric disease protein project, primary screen (AID 1075).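 Further: score combines 667 nm spot fluorescence with signal to noise.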 To be noted: NRG1 binding, 635 nm fluorescence, higher = more signal.
Sequence of Pro-neuregulin-1, membrane-bound isoform (Homo sapiens) (Q02297 whole entry, looked up, the tested form may be a part, canonical isoform): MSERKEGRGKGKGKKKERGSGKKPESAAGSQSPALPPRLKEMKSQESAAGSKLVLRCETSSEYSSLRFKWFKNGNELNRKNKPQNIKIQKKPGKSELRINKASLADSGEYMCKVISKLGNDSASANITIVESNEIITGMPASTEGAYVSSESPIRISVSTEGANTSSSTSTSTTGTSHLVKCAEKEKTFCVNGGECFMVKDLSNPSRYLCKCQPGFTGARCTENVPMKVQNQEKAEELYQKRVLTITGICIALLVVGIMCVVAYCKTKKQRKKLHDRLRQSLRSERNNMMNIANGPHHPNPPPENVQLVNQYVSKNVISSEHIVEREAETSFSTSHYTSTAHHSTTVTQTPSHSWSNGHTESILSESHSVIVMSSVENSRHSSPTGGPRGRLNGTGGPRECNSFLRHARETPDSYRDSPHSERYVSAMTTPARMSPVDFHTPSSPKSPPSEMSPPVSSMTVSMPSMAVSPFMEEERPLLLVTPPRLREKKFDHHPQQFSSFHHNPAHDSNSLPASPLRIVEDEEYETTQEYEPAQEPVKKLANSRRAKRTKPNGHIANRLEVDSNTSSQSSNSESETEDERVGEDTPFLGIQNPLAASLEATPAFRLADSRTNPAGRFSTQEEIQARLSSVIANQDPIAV
In test [7] the test system is Neuregulin-1 EGF-like domain. Description: small molecules binding NRG1 EGF domain – biochemical, small-molecule microarray, 635 nm fluorescence, primary screen (AID 1081).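 Further: binding of the protein to compounds printed on small-molecule microarray slides.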 To be noted: higher = more signal.
Test [8] can be described thus: FRG1 expression reporter modulators in myotubes – cell-based, C2C12 myotubes, firefly/Renilla luciferase, luminescence, FRG1 inhibition for FSHD, primary screen (AID 1084). To be noted: FRG1 promoter luciferase, higher = more signal, called active from +8 up or from −8 down.
Test [9] in a line: small molecules captured by biotinylated probe aFST – biochemical, small-molecule microarray, fluorescence 635/667, stem cell growth factor project, primary screen (AID 1086).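 Further: score merges 667 nm fluorescence with signal-to-noise of each printed compound spot.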 To be noted: higher = more signal.
Test [10] in a line: binders of probe aHhip on microarray, primary screen, stem cell growth factor project, biochemical, small-molecule microarray, fluorescence 635/667 (AID 1087).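 Further: score merges spot fluorescence at 667nm with spot signal to noise ratio.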 To be noted: higher = more signal.
Test [11] relates to PRMT1 (protein arginine N-methyltransferase 1). The test is described as follows: small molecules binding arginine methyltransferase PRMT1 – biochemical, small-molecule microarray, 635 nm fluorescence, primary screen (AID 1088).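 Further: binding of Prmt1 protein to compounds spotted on small-molecule microarray slides.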 To be noted: higher = more signal.
The nature of test [12]: growth effects on S. cerevisiae YJM789 – YJM789 clinical isolate, OD600, 24 h, basal, primary screen (AID 1089).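 Further: growth of clinical yeast isolate S. cerevisiae YJM 789 seeded 1000 cells per well; test concentration not given here.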 To be noted: higher = more signal, called active from +8 up or from −8 down.
Test [13] can be described thus: S. pombe growth modifiers, basal conditions – strain 972, OD600, 24 h, no modulator, primary screen (AID 1090).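 Further: basal condition with compound alone and no growth modifier present; test concentration not given here.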 To be noted: S. pombe 972 growth, higher = more signal, called active from +8 up or from −8 down.
Test [14] in a line: budding yeast growth modifiers under rapamycin – strain BY4716, OD600, 96 h, primary screen (AID 1091). Further: test concentration not given here. To be noted: S. cerevisiae BY4716 + rapamycin, higher = more signal, called active from +8 up or from −8 down.
Test [15] deals with Torsin-1A-interacting protein 2 (Homo sapiens) (UniProt Q8NFQ8). Description: small molecules binding lysate-expressed LULL1 – cell lysate, human LULL1 lysate, 635/667 nm fluorescence, primary screen (AID 1092).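 Further: probe is lysate of COS7 cells overexpressing human LULL1; score merges per-feature 667 nm fluorescence with signal-to-noise.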 To be noted: small-molecule microarray, hLULL1 lysate binding, 635 nm fluorescence; higher = more signal.
Sequence of Torsin-1A-interacting protein 2 (Homo sapiens) (Q8NFQ8 whole entry, looked up): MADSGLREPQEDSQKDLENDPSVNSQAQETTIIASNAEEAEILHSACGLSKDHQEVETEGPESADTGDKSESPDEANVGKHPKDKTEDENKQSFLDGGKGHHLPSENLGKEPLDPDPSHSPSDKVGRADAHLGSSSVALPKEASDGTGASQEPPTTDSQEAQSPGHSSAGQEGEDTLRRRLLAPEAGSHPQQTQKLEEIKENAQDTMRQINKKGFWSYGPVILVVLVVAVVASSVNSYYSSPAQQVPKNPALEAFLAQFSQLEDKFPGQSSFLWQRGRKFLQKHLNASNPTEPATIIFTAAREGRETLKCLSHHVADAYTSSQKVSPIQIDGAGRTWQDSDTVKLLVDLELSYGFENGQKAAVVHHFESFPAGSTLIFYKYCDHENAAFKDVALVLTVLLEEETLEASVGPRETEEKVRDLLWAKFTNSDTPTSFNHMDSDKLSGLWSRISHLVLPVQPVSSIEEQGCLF
Test [16] in a line: optical density change of DRC41 E. coli – strain DRC41, OD650, 24 h, E. coli filamentation project, primary screen (AID 1093).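 Further: MC1000 strain lacking acrAB efflux and sulA so SOS filamentation is blocked; test concentration not given here.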 To be noted: E. coli DRC41 growth, higher = more signal, called active from +8 up or from −8 down.
Test [17] in a line: probe aLefty2 binding to arrayed compounds – biochemical, biotinylated probe, 635/667 nm fluorescence, primary screen (AID 1094).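 Further: score merges spot fluorescence near 667 nm with spot signal-to-noise ratio.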 To be noted: small-molecule microarray, higher = more signal.
The subject of test [18] is Noggin (protein binding on small-molecule microarray). Description: small molecules binding Noggin protein – biochemical, 635/667 nm fluorescence, primary screen (AID 1095).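 Further: score merges 667 nm feature fluorescence with signal to noise over triplicate slides.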 To be noted: 635 nm fluorescence, higher = more signal.
In test [19] the target is Neurogenic locus notch homolog protein 3 (Homo sapiens) (UniProt Q9UM47). Description: small molecules binding NOTCH3 protein – biochemical, 635/667 nm fluorescence, primary screen (AID 1096). To be noted: small-molecule microarray, 635 nm fluorescence, higher = more signal.
Sequence of Neurogenic locus notch homolog protein 3 (Homo sapiens) (Q9UM47 whole entry, looked up): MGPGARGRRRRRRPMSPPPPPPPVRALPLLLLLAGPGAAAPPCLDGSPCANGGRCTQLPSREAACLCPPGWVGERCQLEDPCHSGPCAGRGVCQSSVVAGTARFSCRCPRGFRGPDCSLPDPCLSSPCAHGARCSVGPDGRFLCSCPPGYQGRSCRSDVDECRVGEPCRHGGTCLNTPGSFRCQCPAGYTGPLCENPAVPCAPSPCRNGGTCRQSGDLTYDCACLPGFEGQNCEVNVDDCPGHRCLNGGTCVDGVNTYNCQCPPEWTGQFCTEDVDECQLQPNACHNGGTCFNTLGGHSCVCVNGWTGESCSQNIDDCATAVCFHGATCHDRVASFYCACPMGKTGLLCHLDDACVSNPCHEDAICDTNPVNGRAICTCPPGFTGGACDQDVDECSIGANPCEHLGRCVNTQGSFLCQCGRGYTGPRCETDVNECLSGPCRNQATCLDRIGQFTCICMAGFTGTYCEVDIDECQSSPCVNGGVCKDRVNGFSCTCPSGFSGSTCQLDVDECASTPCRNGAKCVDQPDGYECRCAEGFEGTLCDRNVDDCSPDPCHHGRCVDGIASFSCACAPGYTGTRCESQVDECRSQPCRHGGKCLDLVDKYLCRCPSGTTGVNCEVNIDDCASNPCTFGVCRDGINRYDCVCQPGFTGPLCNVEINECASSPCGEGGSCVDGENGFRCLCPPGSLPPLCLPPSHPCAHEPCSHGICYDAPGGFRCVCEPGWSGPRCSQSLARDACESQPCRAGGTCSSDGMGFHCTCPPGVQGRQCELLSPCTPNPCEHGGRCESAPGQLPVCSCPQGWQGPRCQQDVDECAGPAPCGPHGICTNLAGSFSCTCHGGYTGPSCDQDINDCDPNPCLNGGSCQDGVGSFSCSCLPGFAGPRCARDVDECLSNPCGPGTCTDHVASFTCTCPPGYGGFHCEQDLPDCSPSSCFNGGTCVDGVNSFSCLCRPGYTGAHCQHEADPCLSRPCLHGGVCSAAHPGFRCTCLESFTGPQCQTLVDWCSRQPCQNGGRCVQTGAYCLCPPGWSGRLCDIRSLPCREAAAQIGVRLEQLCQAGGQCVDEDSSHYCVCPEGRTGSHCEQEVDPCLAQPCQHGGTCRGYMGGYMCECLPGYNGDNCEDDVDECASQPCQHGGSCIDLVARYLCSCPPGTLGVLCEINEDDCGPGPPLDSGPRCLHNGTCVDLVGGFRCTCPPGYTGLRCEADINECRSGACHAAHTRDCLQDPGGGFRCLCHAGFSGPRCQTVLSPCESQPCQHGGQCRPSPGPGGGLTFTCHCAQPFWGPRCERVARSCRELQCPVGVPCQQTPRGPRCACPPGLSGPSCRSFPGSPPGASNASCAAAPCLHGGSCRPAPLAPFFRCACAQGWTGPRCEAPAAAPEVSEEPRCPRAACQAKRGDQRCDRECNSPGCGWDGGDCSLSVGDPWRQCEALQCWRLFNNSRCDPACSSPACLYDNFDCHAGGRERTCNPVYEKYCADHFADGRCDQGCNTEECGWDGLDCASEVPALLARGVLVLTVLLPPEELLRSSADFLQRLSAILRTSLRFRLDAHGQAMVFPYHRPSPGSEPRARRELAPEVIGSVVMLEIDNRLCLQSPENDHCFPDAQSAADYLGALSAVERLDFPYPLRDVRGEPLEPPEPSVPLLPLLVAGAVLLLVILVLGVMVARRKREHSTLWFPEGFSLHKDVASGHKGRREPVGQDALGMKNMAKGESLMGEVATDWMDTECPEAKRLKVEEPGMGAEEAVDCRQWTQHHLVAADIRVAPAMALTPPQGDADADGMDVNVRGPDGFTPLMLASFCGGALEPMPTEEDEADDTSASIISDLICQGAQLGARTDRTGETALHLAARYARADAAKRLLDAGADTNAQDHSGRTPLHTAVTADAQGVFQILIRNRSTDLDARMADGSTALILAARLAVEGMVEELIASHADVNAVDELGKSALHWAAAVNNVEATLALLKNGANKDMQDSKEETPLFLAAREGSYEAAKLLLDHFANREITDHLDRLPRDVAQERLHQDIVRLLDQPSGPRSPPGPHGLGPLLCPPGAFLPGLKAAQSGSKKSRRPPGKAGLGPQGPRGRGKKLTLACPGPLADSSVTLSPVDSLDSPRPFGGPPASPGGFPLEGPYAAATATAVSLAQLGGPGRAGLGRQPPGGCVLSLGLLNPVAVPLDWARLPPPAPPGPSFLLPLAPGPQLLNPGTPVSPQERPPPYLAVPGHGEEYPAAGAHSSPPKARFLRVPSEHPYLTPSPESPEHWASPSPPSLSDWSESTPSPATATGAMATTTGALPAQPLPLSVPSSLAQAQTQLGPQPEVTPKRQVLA
Test [20] can be described thus: probe aEGFR binding to arrayed compounds – biochemical, biotinylated probe, 635/667 nm fluorescence, primary screen (AID 1097).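 Further: probe is a biotinylated anti-EGFR antibody binding compounds printed on slides; score combines fluorescence near 667 nm and signal to noise of each spot.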 To be noted: small-molecule microarray, higher = more signal.

For `CC(c1ccccc1)C(O)C1C=CC2C(=O)N(c3ccccc3)C(=O)C2N1Nc1ccc(C#N)cc1` (stereo not given), the composite z-score in test [1] was -0.177; in test [2], 0.358; in test [3] it was 0.255; in test [4], 0.752; in [5], 1.59; in test [6], 1.91. Besides, the composite z-score in test [7] stood at 1.34; in [9] it was 1.42; in test [10], 0.0139; in [11] it was 1.55; in test [15], 3.88; in [17] it was 0.123. Further, the composite z-score is 0.562 in test [18], 1.04 in test [19] and 0.066 in test [20]. Also, the z-score in test [8] was -0.948 (inactive); in test [12], -2.46 (inactive); in test [13], 1.16 (inactive); in [14], 37.9 (active); in [16] it was 0.939 (inactive).

For the molecule `COC(=O)[C@@]1(Cc2ccc(F)cc2)[C@H]2c3cc(C(=O)N4CCCC4)n(CCO)c3C[C@H]2CN1C(=O)c1ccccc1`, the composite z-score in test [1] was 0.0451; in test [2] it was -0.124; in test [3], 0.153; in test [4] it was 0.603; in test [5] it was 1.64; in test [6] it was 1.06. Besides, the composite z-score was 1.26 in test [7]; 0.537 in test [9]; 0.628 in [10]; -1.09 in [11]; 2.88 in test [15]; 0.335 in test [17]. Further, the composite z-score in test [18] turned out to be 0.4; in test [19], 0.517; in test [20], 0.0753. Besides, the z-score in [8] is 0.383 (inactive); in test [12], -0.215 (inactive); in test [13], 1 (inactive); in test [14], -0.164 (inactive); in test [16] it was 0.208 (inactive).

On to `C=CC[C@]1(C(=O)NCc2ccccc2)COC(c2ccc(OCCCO)cc2)=N1`, for which the composite z-score in test [1] is 2.17; in [2], 2.12; in test [3], -0.008; in [4], -0.588; in test [5], -0.813; in test [6] it was 1.09. The composite z-score in test [7] was 0.521; in test [9], 0.946; in test [10], -0.335; in test [11] it was 0.822; in test [15], 2.87; in test [17] it was 0.843. Besides, the composite z-score in test [18] was -1; in test [19], -0.447; in test [20], -0.0675. Moreover, the z-score in [8] is 0.235 (inactive); in [12], -1.4 (inactive); in test [13], -4.95 (inactive); in test [14] it was -1.22 (inactive); in test [16] it was 1.34 (inactive).

For `O=C1OCCC/C=C\[C@H]2OC34C=CCN(Cc5ccccc5)C(=O)[C@H]3N(CCCCCO)C(=O)[C@@H]4C12` (stereo not given in full), the composite z-score in [1] was 0.566; in [2] it was -0.079; in [3] it was -0.147; in test [4] it was -0.0433; in [5], -1.12; in test [6] it was 1.05. Besides, the composite z-score was 0.387 in test [7]; -0.693 in [9]; -0.116 in [10]; 1.01 in test [11]; 3.13 in test [15]; -0.166 in test [17]. Further, the composite z-score was -0.773 in [18], -0.0471 in [19] and -0.245 in test [20]. In addition, the z-score is 2.92 (inactive) in test [8]; -1.05 (inactive) in [12]; -2.16 (inactive) in test [13]; 15.7 (active) in [14]; 0.549 (inactive) in test [16].

On to `CCCCC(=C=CC[C@H](O)c1ccc(OCCO)cc1)C[C@H](O)c1ccccn1`, for which the composite z-score is -0.199 in test [1]; 0.342 in test [2]; -0.109 in [3]; 0.694 in test [4]; 0.356 in [5]; 1.47 in test [6]. Further, the composite z-score in test [7] was 1.14; in test [9], 0.763; in [10] it was 0.0854; in test [11], 1.54; in test [15] it was 1.72; in test [17] it was -0.0094. Also, the composite z-score in test [18] was determined as 0.266; in test [19], 0.419; in test [20], 0.165. In addition, the z-score in test [8] is -0.865 (inactive); in test [12] it was 0.415 (inactive); in test [13], -1.18 (inactive); in test [14] it was -0.539 (inactive); in test [16], 0.493 (inactive).
